Experimental data from PubChem BioAssay (EPA / NIEHS).
Results filed as inconclusive are left out. Active and inactive are the calls of the source. How the source made its calls, unless noted: active means hit-call score of the fitted dose curve at least 0.9, where 1 is the maximum; inconclusive means response in the unintended direction; inactive means score below 0.9.

Legend:
[1] = read-out: UDP glucuronosyltransferase (UGT1A1), UGT1A1 (gene 54658); assay: LTEA_HepaRG_UGT1A1: Life Technologies and Expression Analysis (LTEA) Assay for UDP glucuronosyltransferase (UGT1A1) using HepaRG (AID 2283538; active means hit-call score of the fitted dose curve at least 0.9, where 1 is the maximum; inactive means score below 0.9); conditions: mRNA level, 48 h; actives raise or lower the signal
Outline: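 Human liver HepaRG cultures receive test chemical for 48 h, up to 100 uM in 0.5% DMSO, with phenobarbital induction controls. UGT1A1 mRNA is measured by qRT-PCR and normalized to ACTB, GAPDH and POLR2A.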

[2] = read-out: UDP glucuronosyltransferase (UGT1A6), UGT1A6 (gene 54578); assay: LTEA_HepaRG_UGT1A6: Life Technologies and Expression Analysis (LTEA) Assay for UDP glucuronosyltransferase (UGT1A6) using HepaRG (AID 2283539; active means hit-call score of the fitted dose curve at least 0.9, where 1 is the maximum; inactive means score below 0.9); conditions: mRNA level, 48 h; actives raise or lower the signal
Protocol: LTEA_HepaRG is a cell based, multiplexed-readout assay that uses HepaRG, a human liver cell line, with measurements taken at 48 hours after chemical dosing on a 96-well plate.LTEA_HepaRG_UGT1A6 is one of 102 assay component(s) measured in the LTEA HepaRG cell culture assay. It is a marker of NR mediated metabolism.Data from the assay component LTEA_HepaRG_UGT1A6 was analyzed into 1 endpoint. This assay endpoint, LTEA_HepaRG_UGT1A6, was analyzed with bidirectional fitting relative to DMSO as the negative control and baseline of activity. Using a type of inducible reporter, measures of mRNA induction for gain or loss-of-signal activity can be used to understand regulation of transcription factor activity. To generalize the intended target to other relatable targets, this assay endpoint is annotated to the transferase intended target family, where the subfamily is glucuronosyltransferase.
A total of 1060 chemcials from the ToxCast library were tested in eight-point concentration-response experiments. Cell culture and cytotoxicity assays were conducted at Thermo Fisher Scientific's Custom Services facility (Madison, WI). A single lot of human HepaRG cells (Thermo Fisher Scientific, Frederick, MD) was used for the cell culture experiments. 96-well format collagen type I coated plates of human HepaRG cells were prepared using established methods. Briefly, cryopreserved HepaRG cells were thawed, plated at a density of approximately 100,000 cells/well in HepaRG Thaw, Plate, and General Purpose media (HPRG770, Thermo Fisher Scientific), and incubated for 48 hours. 0.5% DMSO was selected as vehicle control to balance the requisite need of DMSO in HepaRG cultures to maintain differentiation (for example, baseline metabolism, proportions of hepatocytes vs. cholangiocytes), while enabling further hepatic receptor pathway activation (for example, PXR and CAR) in response to chemical exposure. 48 hours after plating, the culture medium was replaced with HepaRG Serum-Free Incudtion Media. Cells were exposed to each test chemical in duplicate and maintained in CO2 incubators for another 48 hours. Chemical plates were thawed to room temperature and 200x concentrations of treatment groups were prepared. 8-point conentration-reponse curves were made with the highest exposure at 100 uM, followed by half-log dilutions, all in 0.5% DMSO. Each test plate contained variouse controls, induction positive controls (1mM phenobarbital), cytotoxicity positive controls ([…] aflatoxin B1), vehicle controls (0.5% DMSO), and total lysis controls (0.5% DMSO). Cell morphology images were taken using an Essen IncuCyte FLR automated microscope, with six 96-well plates imaged in about 24 minutes. Images were captured and exported and JPEG files. Spent culture media was transfered to black-well plates for the LDH assay, and remaining media was sorted at -80 C for later use. Cells were treated with RLT buffer and frozen until shipped for gene expression analysis. Total RNA was isolated from the cell suspension in 75 uL of Buffer RLT (Qiagen, Germantown, MD 20874) by Quintiles/Expression Analysis (Durham, NC) using a custom isolation procedure. Total RNA from each plate well was transferred to a preamplification plate. Fluidigm's 96.96 Dynamic ArrayTM (Fluidigm, Amsterdam, the Netherlands) technology was used for gene expression analyses by quantitative reverse transcription polymerase chain reaction (qRT-PCR, performed by Quintiles/Expression Analysis, Durham, NC)89. Standard TaqManTM Assays (Applied Biosystems/ThermoFisher Scientific, Foster City, CA) were used to assess the expression of 93 genes selected based on their selectivity and sensitivity to important hepatic receptors known to be modulated by environmental chemicals; importance in human hepatocyte functionality; and hepatotoxicity. […]

[3] = read-out: X-box binding protein 1 (XBP1), XBP1 (gene 7494); assay: LTEA_HepaRG_XBP1: Life Technologies and Expression Analysis (LTEA) Assay for X-box binding protein 1 (XBP1) using HepaRG (AID 2283540; active means hit-call score of the fitted dose curve at least 0.9, where 1 is the maximum; inactive means score below 0.9); conditions: mRNA level, 48 h; actives raise or lower the signal
Outline: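 Eight concentrations (half-log, highest 100 uM, 0.5% DMSO) tested in duplicate on HepaRG cells over 48 h in serum-free induction medium; qRT-PCR of XBP1 normalised to ACTB, GAPDH, POLR2A.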

[4] = LTEA_HepaRG_LDH_cytotoxicity: Cytotoxicity Assessment in the Life Technologies and Expression Analysis (LTEA) Assay (AID 2283563)
Outline: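 Spent-medium LDH after 48 h chemical exposure of HepaRG cells in serum-free induction medium; eight concentrations, half-log dilutions from 100 uM, duplicate wells, fitted upward relative to 0.5% DMSO.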

[5] = ATG_XTT_Cytotoxicity: Cytotoxicity Assessment in the Attagene TRANS-FACTORIAL HepG2 Assay (AID 2283584)
Outline: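 24 h chemical exposure of reporter-transfected HepG2; XTT signal loss vs DMSO indicates cytotoxicity.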

[6] = TOX21_p53_BLA_p2_viability: Viability Assessment in the Tox21 HCT-116 p53 Agonism Beta-lactamase Assay, Phase 2 (AID 2283591);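 further: compound exposure lasted 16 h at 37 °C; actives lower the ATP signal meaning cytotoxicity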
Outline: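 HCT116 p53-bla cells, 4000/well, dosed after 5 h plating (217-fold dilution of DMSO stocks) and incubated 16 h at 37C. Viability taken as cellular ATP by CellTiter-Glo luminescence after 30 min RT; signal loss marks cytotoxicity.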

[7] = target: Cellular tumor antigen p53 (Homo sapiens) (UniProt P04637); assay: TOX21_p53_BLA_p2_ratio: Tox21 HCT-116 p53 Agonism Beta-lactamase Assay, Ratio, Phase 2 (AID 2283592)
Outline: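 Human colon HCT116 cells with an inducible p53 beta-lactamase reporter are exposed to test chemicals for 16 h at 37C. Reporter induction is read as the 460/530 nm emission ratio after CCF4-AM loading, normalized to DMSO.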

[8] = TOX21_p53_BLA_p3_viability: Viability Assessment in the Tox21 HCT-116 p53 Agonism Beta-lactamase Assay, Phase 3 (AID 2283593);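 further: cells exposed to compound for 16 h before reading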
Outline: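 HCT116 cells, 4000/well, dosed 5 h after plating by pin transfer (217-fold dilution from DMSO stock) and incubated 16 h at 37C, 5% CO2. Viability read as ATP luminescence with CellTiter-Glo after 30 min at room temperature.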

[9] = TOX21_p53_BLA_p4_viability: Viability Assessment in the Tox21 HCT-116 p53 Agonism Beta-lactamase Assay, Phase 4 (AID 2283597);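 further: hits lower the luminescence signal meaning cytotoxicity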
Outline: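 Luminescent ATP readout (CellTiter-Glo, 30 min, room temperature) in the same wells as the p53 bla ratio. HCT116 cells were treated for 16 h at 37C with DMSO-dissolved compounds.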

[10] = target: Cellular tumor antigen p53 (Homo sapiens) (UniProt P04637); assay: TOX21_p53_BLA_p3_ratio: Tox21 HCT-116 p53 Agonism Beta-lactamase Assay, Ratio, Phase 3 (AID 2283596)
Outline: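 HCT116 p53-bla cells (4000/well) given compound in DMSO (217-fold dilution) after 5 h, incubated 16 h at 37C. CCF4-AM substrate 2 h at room temperature; 460/530 nm emission ratio, gain fitted against DMSO.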

Cellular tumor antigen p53 (Homo sapiens), sequence (P04637 whole entry, looked up): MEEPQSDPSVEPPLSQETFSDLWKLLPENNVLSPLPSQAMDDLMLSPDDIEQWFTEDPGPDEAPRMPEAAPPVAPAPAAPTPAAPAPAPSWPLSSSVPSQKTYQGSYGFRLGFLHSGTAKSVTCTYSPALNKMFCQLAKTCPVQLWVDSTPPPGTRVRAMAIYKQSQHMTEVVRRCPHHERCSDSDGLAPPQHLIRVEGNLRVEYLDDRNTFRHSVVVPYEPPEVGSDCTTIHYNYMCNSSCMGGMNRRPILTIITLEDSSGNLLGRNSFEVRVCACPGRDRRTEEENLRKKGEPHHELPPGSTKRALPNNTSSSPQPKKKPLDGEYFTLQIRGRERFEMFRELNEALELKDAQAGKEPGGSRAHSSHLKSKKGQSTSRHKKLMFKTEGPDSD

## COC(=O)c1ccc(C(=O)OC)cc1
[1]
  outcome: inactive
[2]
  outcome: inactive
[3]
  outcome: inactive
[4]
  outcome: inactive
[5]
  outcome: inactive
[6]
  outcome: inactive
[7]
  outcome: inactive
[8]
  outcome: inactive
[9]
  outcome: inactive

## O=C(O)c1ccc(C(=O)O)c(C(=O)O)c1
[5]
  outcome: inactive

## CC=CC(=O)C1=C(C)C=CCC1(C)C
[5]
  outcome: inactive

## OCCCO
[5]
  outcome: inactive

## c1ccc2c(c1)-c1ccc3ccc4cccc5cc-2c1c3c45
[5]
  outcome: inactive

## C=C1CC[C@H]2O[C@]2(C)CC[C@@H]2[C@@H]1CC2(C)C
[5]
  outcome: inactive

## NC(=O)c1c(Cl)cccc1Cl
[5]
  outcome: inactive

## CCCC[N+](C)(CCCC)CCCC
[5]
  outcome: inactive

## C[N+](C)(C)CCO
[5]
  outcome: inactive

## CC(=O)OCC=C(C)CCC=C(C)CCC=C(C)C
[5]
  outcome: inactive

## CCC=C(C)C=O
[5]
  outcome: inactive

## NS(=O)(=O)c1cc(C(=O)O)c(NCc2ccco2)cc1Cl
[5]
  outcome: inactive

## N#CCCNCCC#N
[5]
  outcome: inactive

## CCCCOCC(C)OCC(C)O (stereo not given)
[5]
  outcome: inactive

## CCC(=O)OCC=Cc1ccccc1
[5]
  outcome: inactive

## C=C(C)C(=O)OCCOCCOC(=O)C(=C)C
[5]
  outcome: inactive

## O=C1CCCCCCCCCCCC(=O)OCCO1
[5]
  outcome: inactive

## Cc1ccncc1
[5]
  outcome: inactive
[6]
  outcome: inactive
[7]
  outcome: inactive
[8]
  outcome: inactive

## CC(C)(C)c1ccc(S)cc1
[5]
  outcome: inactive
[6]
  outcome: inactive

## CCCCCCC(C)O (stereo not given)
[5]
  outcome: inactive
[6]
  outcome: inactive
[7]
  outcome: inactive
[8]
  outcome: inactive
[10]
  outcome: inactive

## CC(=O)CCC(=O)O
[5]
  outcome: inactive

## CCCCCCCCCCCCCCCCCC(=O)OCCCCCCCCCCCCCC(C)C
[5]
  outcome: inactive
[6]
  outcome: inactive
[7]
  outcome: inactive
